{"source": "PubChem BioAssay (EPA / NIEHS)", "note": "Activity calls are given as the source filed them. The calls were made as follows: active = hit-call score of the fitted dose curve at least 0.9, where 1 is the maximum; inactive = score below 0.9."}
{"read-out": "Urokinase-type plasminogen activator receptor (uPAR), PLAUR (gene 5329)", "assay": "BSK_4H_uPAR: BioMAP Diversity Plus: 4H Assay for Urokinase-type plasminogen activator receptor (uPAR) Biomarker Activity (AID 2283030)", "conditions": "primary human endothelial cells (HUVEC); actives raise or lower the signal", "outline": "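Cell-surface uPAR ELISA signal, measured 24 h after dosing human umbilical vein endothelial cells, was analyzed with bidirectional fitting relative to DMSO. Parallel SRB staining of total protein tracked overt cytotoxicity.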"}
{"smiles": "CCS(=O)(=O)c1cccnc1S(=O)(=O)NC(=O)Nc1nc(OC)cc(OC)n1", "outcome": "inactive"}
{"smiles": "CCOC1Oc2ccc(OS(C)(=O)=O)cc2C1(C)C", "note": "(configuration not stated)", "outcome": "inactive"}
{"smiles": "[2H]C1([2H])[n+]2ccccc2-c2cccc[n+]2C1([2H])[2H]", "AC50": "1.49 µM (active)"}
{"smiles": "O=C(O)CCCOc1ccc(Cl)cc1Cl", "outcome": "inactive"}
{"smiles": "CC(C)N(C(=O)COc1nnc(C(F)(F)F)s1)c1ccc(F)cc1", "outcome": "inactive"}
{"smiles": "O=C(NC(=O)c1c(F)cccc1F)Nc1ccc(OC(F)(F)C(F)OC(F)(F)F)c(Cl)c1", "note": "(configuration not stated)", "outcome": "inactive"}
{"smiles": "N#Cc1c(Cl)c(Cl)c(Cl)c(C#N)c1Cl", "AC50": "1.81 µM (active)"}
{"smiles": "COC(=O)c1ccccc1S(=O)(=O)NC(=O)N(C)c1nc(C)nc(OC)n1", "outcome": "inactive"}
{"smiles": "CNC(=O)Oc1cccc(N=CN(C)C)c1", "outcome": "inactive"}
{"smiles": "CCN(CC)C(=O)SCc1ccc(Cl)cc1", "outcome": "inactive"}
{"smiles": "Clc1ccccc1-c1nnc(-c2ccccc2Cl)nn1", "outcome": "inactive"}
{"smiles": "COC(=O)c1ccccc1CS(=O)(=O)NC(=O)Nc1nc(OC)cc(OC)n1", "outcome": "inactive"}
{"smiles": "Cc1cc(C)nc(NC(=O)NS(=O)(=O)c2ccccc2C(=O)OC2COC2)n1", "outcome": "inactive"}
{"smiles": "CC1(c2ccc(Oc3ccccc3)cc2)OC(=O)N(Nc2ccccc2)C1=O", "note": "(configuration not stated)", "AC50": "16.1 µM (active)"}
{"smiles": "CCOc1nc(NC)nc(NC(=O)NS(=O)(=O)c2ccccc2C(=O)OC)n1", "outcome": "inactive"}
{"smiles": "CCc1ccc(C(=O)NN(C(=O)c2cc(C)cc(C)c2)C(C)(C)C)cc1", "AC50": "24.2 µM (active)"}
{"smiles": "O=[N+]([O-])c1c(Cl)c(Cl)c(Cl)c(Cl)c1Cl", "outcome": "inactive"}
{"smiles": "CCC(C)(C)C(=O)OC1=C(c2ccc(Cl)cc2Cl)C(=O)OC12CCCCC2", "AC50": "32 µM (active)"}
{"smiles": "CCC(C)(NC(=O)c1cc(Cl)c(C)c(Cl)c1)C(=O)CCl", "note": "(configuration not stated)", "AC50": "26.1 µM (active)"}
{"smiles": "COc1nn(CSP(=S)(OC)OC)c(=O)s1", "outcome": "inactive"}
{"smiles": "C#CCN1C(=O)COc2cc(F)c(N3C(=O)C4=C(CCCC4)C3=O)cc21", "outcome": "inactive"}
{"smiles": "CC(C)(C)C(O)/C(=C\\c1ccc(Cl)cc1Cl)n1cncn1", "note": "(configuration not stated)", "AC50": "27.9 µM (active)"}
{"smiles": "COP(=O)(OC)OC=C(Cl)Cl", "outcome": "inactive"}
{"smiles": "ClC1C(Cl)C(Cl)C(Cl)C(Cl)C1Cl", "note": "(configuration not stated)", "outcome": "inactive"}
{"smiles": "CC1(C)C(C=C(Cl)Cl)C1C(=O)OC(C#N)c1ccc(F)c(Oc2ccccc2)c1", "note": "(configuration not stated)", "outcome": "inactive"}
{"smiles": "COP(=S)(OC)Oc1ccc([N+](=O)[O-])cc1", "outcome": "inactive"}
{"smiles": "CC[C@H](C)[C@H]1O[C@]2(C=C[C@@H]1C)C[C@@H]1C[C@@H](C/C=C(\\C)[C@@H](O[C@H]3C[C@H](OC)[C@@H](O[C@H]4C[C@H](OC)[C@@H](O)[C@H](C)O4)[C@H](C)O3)[C@@H](C)/C=C/C=C3\\CO[C@@H]4[C@H](O)C(C)=C[C@@H](C(=O)O1)[C@]34O)O2", "note": "(tested in a mixture with another compound)", "AC50": "8.93 µM (active)"}
